Test [1] can be described thus: GFP-Q80 aggregate reduction, neuronal-like cells, cell-based, NGF-treated PC12, GFPQ80 (AID 1614).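 Note: lower means fewer inclusions and 0 means no inclusions at all.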 The conditions noted are these: PC12 NGF-treated GFP-polyQ80 inclusion reduction.
Test [2] is described as follows: compounds altering circadian rhythm period length – cell-based, LOPAC library, luminescence reporter (AID 2774).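 Note: values are relative to mean of DMSO wells on each plate.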 The conditions noted are these: circadian reporter cells, at 7 µM, actives lie on both sides.
The subject of test [3] is Hepatitis C virus NS3 helicase. Put plainly: blockers of NS3h binding to ssDNA – biochemical, fluorescence polarization, LOPAC1280 library, primary screen (AID 687035; in the data active = inhibition above about 37%). The conditions noted are these: Purified HCV NS3 helicase, Cy5-dT15 ssDNA binding fluorescence polarization; stronger effect = higher value; concentration not given here. On the technique in general: Polarisation of emitted light reports the rotation of a fluorescent probe.

A short description of test [4]: compounds altering Cy5-DNA-NS3h complex signal – biochemical, LOPAC1280, artefact control for HCV NS3 helicase inhibitor project (AID 687037). The conditions noted are these: Cy5-DNA-NS3h complex fluorescence interference counterscreen. A general note: A counterscreen serves to expose hits that act by an unwanted route or on another target.
Test [5] relates to Aerobactin synthetase IucA (Klebsiella pneumoniae). Put plainly: inhibition of K. pneumoniae IucA enzyme – biochemical, Tocris library, absorbance (AID 1345561).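 Note: 100% = enzyme without compound and 0% = no enzyme.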 The settings on record: purified IucA enzyme assay, absorbance (OD) read-out; stronger effect = lower value;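 tested at 8 µM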.
Test [6] is described as follows: viability loss in pontine glioma line – cell-based, SU-DIPG-XVII, MIPE5.0, CellTiter-Glo, qHTS, dose response (AID 1347060; cut-off not given, nearly all actives have AC50 up to about 26 µM;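 for AC50: cells exposed to compound for 48 hours before viability readout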). The settings on record: CellTiter-Glo ATP luminescence. On the technique in general: ATP-based viability assays read luminescence as a measure of living cells.
The nature of test [7]: viability loss in pontine glioma line – cell-based, SU-DIPG-XIII, MIPE4.0, CellTiter-Glo, qHTS, dose response (AID 1347061; cut-off not given, nearly all actives have AC50 up to about 37 µM;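 note: cells exposed to compound for 48 hours before readout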). The settings on record: CellTiter-Glo ATP luminescence.
Test [8] can be described thus: viability loss in pontine glioma line – cell-based, JHH-DIPG-1, MIPE4.0, CellTiter-Glo, qHTS, dose response (AID 1347062; cut-off not given, nearly all actives have AC50 up to about 27 µM;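 for AC50: cells exposed to compound for two days before readout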). The settings on record: JHH-DIPG-1 viability, CellTiter-Glo ATP luminescence.
A short description of test [9]: viability loss in pontine glioma line – cell-based, SU-DIPG-XIII, MIPE5.0, CellTiter-Glo, qHTS, dose response (AID 1347064; cut-off not given, nearly all actives have AC50 up to about 23 µM;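 for AC50: cells exposed to compound for 48 hours before the viability read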). The conditions noted are these: CellTiter-Glo ATP luminescence.
Test [10] can be described thus: viability loss in pontine glioma line – cell-based, SU-DIPG-XXV, MIPE5.0, CellTiter-Glo, qHTS, dose response (AID 1347065; cut-off not given, nearly all actives have AC50 up to about 26 µM;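 note: cells exposed to compound for 48 hours before ATP readout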). The settings on record: CellTiter-Glo ATP luminescence.
A short description of test [11]: growth inhibition of DIPG cells – cell-based, MIPE4.0 library, CellTiter-Glo luminescence, qHTS (AID 1347066; cut-off not given, nearly all actives have AC50 up to about 30 µM;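 note: cells exposed to compound for 48 hours before readout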). The conditions noted are these: SU-DIPG-VI viability, CellTiter-Glo ATP luminescence.
Test [12] is described as follows: JHH-DIPG-1 glioma cell viability, MIPE5.0 library, CellTiter-Glo luminescence, qHTS (AID 1347067; cut-off not given, nearly all actives have AC50 up to about 26 µM;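 note: cells exposed to compound for 48 hours before readout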). The conditions noted are these: JHH-DIPG-1 glioma viability, CellTiter-Glo ATP luminescence.
Test [13] can be described thus: growth inhibition of DIPG cells – cell-based, MIPE5.0 library, qHTS (AID 1347068; cut-off not given, nearly all actives have IC50 up to about 30 µM;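 for IC50: cells exposed to compound for 48 hours before viability readout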). The settings on record: SU-DIPG-XXV viability.
Test [14] is described as follows: blockers of cellular phospholipid synthesis – cell-based, LOPAC library, screen 4, primary screen (AID 1347384). The settings on record: animal cells, phospholipid biosynthesis inhibition screen; at 10 µM.
Test [15] addresses ATP-dependent translocase ABCB1 (Homo sapiens) (UniProt P08183). Put plainly: P-glycoprotein substrate transport blockade – cell-based (AID 377; in the data active = fluorescence slope change above about 50%). The settings on record: MDR1-expressing cells, fluorescent substrate accumulation slope; stronger effect = higher value; concentration not given here.
Test [16] is described as follows: viability loss in pontine glioma line – cell-based, SU-DIPG-IV, MIPE4.0, CellTiter-Glo, qHTS, dose response (AID 1347063; cut-off not given, nearly all actives have AC50 up to about 30 µM;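 note: compound exposure lasted 48 hours before the viability readout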). The settings on record: CellTiter-Glo ATP luminescence.
Test [17] is described as follows: growth inhibition, single agent or in combination, cell-based, chromothripsis tumors, cisplatin or BGB combos (AID 1671449; in the data active = inhibition above about 80%;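 note: cells exposed for 96 hours; 0% = vehicle DMSO and 100% = killing by high DMSO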). The settings on record: LFS_MB_P medulloblastoma cells.
Test [18] is described as follows: growth inhibition, single agent and combos, cell-based, chromothripsis tumors, cisplatin or BGB combos (AID 1671450; in the data active = inhibition above about 80%;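 note: cells exposed to compound for four days; 0% = vehicle DMSO and 100% = cell killing by high DMSO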). The settings on record: HDN33 neuroblastoma cells, stronger effect = higher value.
Test [19] can be described thus: growth inhibition, single agents and combos, ICB984, cell-based, cisplatin or BGB combos, synergistic combos for chromothripsis tumors (AID 1671451).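 Note: cells exposed for 96 hours before readout; 0% = vehicle DMSO and 100% = killing by high DMSO.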 The conditions noted are these: ICB984 medulloblastoma cells, drug combinations, stronger effect = higher value.

Records with an inconclusive call do not appear. Activity calls are given as the source filed them. Unless noted, the rule behind the calls is not given here.

ATP-dependent translocase ABCB1 (Homo sapiens), sequence (P08183 whole entry, looked up): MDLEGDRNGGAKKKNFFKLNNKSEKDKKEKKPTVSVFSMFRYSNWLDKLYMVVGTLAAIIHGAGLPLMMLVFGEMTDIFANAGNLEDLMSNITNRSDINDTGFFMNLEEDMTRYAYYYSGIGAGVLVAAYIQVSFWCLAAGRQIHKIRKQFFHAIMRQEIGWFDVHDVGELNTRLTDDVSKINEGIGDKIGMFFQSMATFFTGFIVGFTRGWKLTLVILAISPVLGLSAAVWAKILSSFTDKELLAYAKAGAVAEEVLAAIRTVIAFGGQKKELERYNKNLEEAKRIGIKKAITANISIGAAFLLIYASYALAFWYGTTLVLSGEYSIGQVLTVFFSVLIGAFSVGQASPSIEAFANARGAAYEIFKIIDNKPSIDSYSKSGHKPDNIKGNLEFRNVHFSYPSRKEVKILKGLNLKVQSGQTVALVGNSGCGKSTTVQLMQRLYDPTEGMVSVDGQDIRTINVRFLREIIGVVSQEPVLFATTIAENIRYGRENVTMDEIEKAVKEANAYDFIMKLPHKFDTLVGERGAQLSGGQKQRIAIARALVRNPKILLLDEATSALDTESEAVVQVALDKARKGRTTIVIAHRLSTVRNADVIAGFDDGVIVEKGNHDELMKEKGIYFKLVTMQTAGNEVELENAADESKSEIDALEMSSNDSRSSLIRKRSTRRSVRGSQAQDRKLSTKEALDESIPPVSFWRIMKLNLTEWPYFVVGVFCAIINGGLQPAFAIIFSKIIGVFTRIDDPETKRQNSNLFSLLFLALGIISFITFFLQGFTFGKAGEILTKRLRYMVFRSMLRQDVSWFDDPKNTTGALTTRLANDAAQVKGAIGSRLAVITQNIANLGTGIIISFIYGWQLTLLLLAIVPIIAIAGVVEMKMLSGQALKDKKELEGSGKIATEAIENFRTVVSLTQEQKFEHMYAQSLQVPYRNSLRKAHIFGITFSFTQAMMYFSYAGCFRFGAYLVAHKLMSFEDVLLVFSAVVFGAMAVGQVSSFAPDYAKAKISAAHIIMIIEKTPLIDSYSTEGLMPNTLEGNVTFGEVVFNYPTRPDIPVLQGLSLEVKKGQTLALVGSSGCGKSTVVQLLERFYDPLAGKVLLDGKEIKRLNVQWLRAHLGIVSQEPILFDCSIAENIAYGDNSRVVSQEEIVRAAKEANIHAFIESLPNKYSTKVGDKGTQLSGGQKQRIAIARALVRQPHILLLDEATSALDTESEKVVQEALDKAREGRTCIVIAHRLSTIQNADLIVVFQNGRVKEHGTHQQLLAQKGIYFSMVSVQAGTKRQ

On to `NC(N)=NC(=O)c1nc(Cl)c(N)nc1N`, for which the inclusion score in [1] stood at 2. Moreover, the period change in test [2] was 0.02 h (inactive). Besides, the inhibition in test [3] is 1% (inactive). Besides, in test [4], the fluorescence ratio (interference) is 0.9 (inactive). For the same compound, in [5], the remaining activity was 101% (inactive). Besides, the compound was classed as inactive in test [6], in test [8], in [9], in [10], in test [11] and in test [12]. The compound was classed as inactive in [13] and in test [14]. Besides, the half-maximal activity concentration (AC50) in [7] was 14.8 µM (active).

Take `CNCCCC12CCC(c3ccccc31)c1ccccc12`: the fluorescence slope change in test [15] was 137% (active). Moreover, the period change in test [2] was 2.03 h (inactive). In addition, the inhibition in test [3] was -6% (inactive). In addition, the fluorescence ratio (interference) in test [4] was 0.9 (inactive). Also, the remaining activity in [5] was 112% (inactive). Further, the concentration at half-maximal activity (AC50) is 20.9 µM (active) in test [8] and 23.5 µM (active) in test [10]. The result in [11], in test [13] and in test [14] was inactive.

As for `CN(C)CCOC(c1ccccc1)c1ccccc1`, the inclusion score in test [1] worked out at 2. In addition, the period change in test [2] was -0.01 h (inactive). Besides, the inhibition in test [3] is -1% (inactive). Also, the fluorescence ratio (interference) in test [4] is 1 (inactive). For the same compound, the compound was classed as inactive in test [8], in test [9], in [10], in [11], in [12] and in test [13]. Further, the compound was called inactive in test [14].

Take `COc1ccc2c(c1)c(CC(=O)O)c(C)n2C(=O)c1ccc(Cl)cc1`: the fluorescence slope change in test [15] was 95% (active). Further, the inclusion score in test [1] was 2. For the same compound, the period change in test [2] is 0.07 h (inactive). In addition, in test [3], the inhibition was -5% (inactive). Further, the fluorescence ratio (interference) in test [4] was 1 (inactive). Besides, the remaining activity in [5] is 120% (inactive). Besides, the call in [6], in test [10], in test [11], in [12] and in test [13] was inactive. In addition, in [7], the AC50 is 18.7 µM (active).

Consider `CCCCc1oc2ccccc2c1C(=O)c1cc(I)c(OCCN(CC)CC)c(I)c1`, for which the period change in [2] is 0.145 h (inactive). For the same compound, the inhibition in [3] is 0% (inactive). Besides, the fluorescence ratio (interference) in test [4] is 0.9 (inactive). The AC50 in test [6] was 13.2 µM (active); in test [7], 7.43 µM (active); in test [8], 23.5 µM (active); in test [16], 1.05 µM (active); in test [9] it was 13.2 µM (active); in [11] it was 23.5 µM (active). Moreover, the AC50 in test [12] is 16.6 µM (active). For the same compound, the concentration for half-maximal inhibition (IC50) in test [13] was 23.5 µM (active). The call in test [14] was inactive.

With `COc1ccccc1N1CCN(CCCNc2cc(=O)n(C)c(=O)n2C)CC1`, the period change in test [2] was 0.18 h (inactive). Further, in [3], the inhibition was -4% (inactive). The fluorescence ratio (interference) in [4] is 1 (inactive). The remaining activity in [5] was 103% (inactive). In addition, the call in test [14] was inactive.

As for `CCn1cc(C(=O)O)c(=O)c2cc(F)c(N3CCNCC3)cc21`, the fluorescence slope change in test [15] was 98.4% (active). In test [1], this compound gave an inclusion score of 2. The call in test [7], in [8], in test [9], in [10], in [11] and in [13] was inactive. Also, the inhibition in [17] (at 0.5 µM, stronger effect = higher value) was 7.63% (inactive); in [17] (measured here: combination with BGB IC20, at 0.005 µM), -17.9%; in [17] (measured here: combination with BGB IC40, at 0.005 µM), -10.9%; in [17] (measured here: combination with BGB IC40, at 0.05 µM), -0.516%; in [17] (measured here: combination with cisplatin, at 0.5 µM, stronger effect = higher value) it was 9.32%; in test [17] (measured here: combination with cisplatin, at 5 µM, stronger effect = higher value), -19.2%. Also, the inhibition in test [18] (BGB combo, at 5 µM) is -0.689%; in test [18] (at 0.5 µM) it was 12.2% (inactive); in test [18] (cisplatin combo, at 5 µM) it was -11.9%; in test [18] (measured here: with BGB IC20 combination, at 0.5 µM) it was 32.5%; in test [18] (measured here: with cisplatin IC20 combination, at 0.5 µM), 3.81%; in test [18] (single agent, at 5 µM) it was -7.4%. Besides, the inhibition in test [19] (BGB IC20 combo, at 0.005 µM) was -26.7%; in test [19] (BGB IC40 combo, at 0.005 µM) it was -18.2%; in test [19] (BGB IC40 combo, at 0.05 µM) it was -41.7%; in test [19] (at 0.5 µM), -9.23% (inactive); in test [19] (cisplatin combo, at 0.05 µM), -41.7%; in test [19] (cisplatin combo, at 0.5 µM), -13%. Moreover, the inhibition in [19] (cisplatin combo, at 5 µM) was -17.2%; in test [19] (measured here: 5 uM single agent, at 5 µM) it was -7.24%.

As for `Fc1ccc([C@@H]2CCNC[C@H]2COc2ccc3c(c2)OCO3)cc1`, the inhibition in test [3] is -1% (inactive). For the same compound, the fluorescence ratio (interference) in [4] was 0.9 (inactive). In test [5], the remaining activity is 109% (inactive). For the same compound, the compound was classed as inactive in test [11] and in test [14].

`CCN(CC)CC(=O)Nc1c(C)cccc1C`: the inclusion score in [1] amounted to 2. Moreover, the period change in [2] is -0.265 h (inactive). Moreover, in test [3], the inhibition is -3% (inactive). The fluorescence ratio (interference) in test [4] was 1 (inactive). Moreover, the compound was classed as inactive in test [14].

In the case of `Nc1c2c(nc3ccccc13)CCCC2`, the fluorescence slope change in [15] is 56.2% (active). In test [1], this compound showed an inclusion score of 2. In addition, the period change in test [2] is -0.225 h (inactive). Besides, the inhibition in test [3] is -2% (inactive). Further, the fluorescence ratio (interference) in [4] is 1 (inactive). In test [5], the remaining activity is 109% (inactive). Also, the outcome in [6], in [7], in test [8], in test [16], in test [9] and in test [10] was inactive. Besides, the compound was called inactive in test [11], in [12], in test [13] and in test [14].

Consider `O=C1N=C(O)CN1/N=C/c1ccc(-c2ccc([N+](=O)[O-])cc2)o1`, for which the fluorescence slope change in [15] is 54.9% (active). The compound also yielded an inclusion score in test [1] of 1.5. Also, the remaining activity in test [5] is 110% (inactive).

Consider `O=c1n(CCCN2CCN(c3cccc(Cl)c3)CC2)nc2ccccn12`, for which, in test [15], the fluorescence slope change was 85.5% (active). Also, the inclusion score in [1] was found to be 2. Further, in test [2], the period change is -0.06 h (inactive). In addition, the inhibition in [3] is 0% (inactive). The fluorescence ratio (interference) in [4] is 1 (inactive). The result in [7], in test [8], in [16], in test [11] and in [14] was inactive.

As for `CC(=O)O[C@]1(C(C)=O)CC[C@H]2[C@@H]3C=C(C)C4=CC(=O)CC[C@]4(C)[C@H]3CC[C@@]21C`, the AC50 was 11.8 µM (active) in test [8] and 8.33 µM (active) in [16]. Moreover, the compound was classed as inactive in test [9], in [11] and in test [13].

Usually inhibition stands for the change of the read-out against control, counted positive when it falls. As usually defined, the remaining activity is the signal under treatment as a percentage of the control signal. A word on the AC50: it is the concentration at which the activity in the assay is half-maximal. The term IC50 denotes the point on the concentration scale where inhibition reaches its midpoint.

The values above are taken from PubChem BioAssay.
